According to the supplement of paper PMC6555819:

Columns and labels:
Assay in all cases: PBM binding z-score (relative to random genomic background probes); higher = stronger binding; sequences stand for … in GC…GCGATTGACAGCGTAGAATGAAGG
[1] = system: RARb homodimer (NR concentration 270 nM)
Outline: (§1)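 Random background probes are the reference for binding z-scores. These scores derive from regression-normalized fluorescence on custom Agilent 4×180K protein-binding microarrays incubated 1 h with ligand-free nuclear receptor dimers. Binding was detected with antibodies against each partner (one per run).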

[2] = system: RARg:RXRa (NR concentration 270 nM, RXRa partner concentration 90 nM)
Outline: as §1

[3] = system: RARg homodimer (NR concentration 270 nM)
Outline: as §1

[4] = system: RXRa DBDmut IVT, anti-RXR (DBD mutation: RXRa K156A/R161A, NR concentration 90 nM)
Outline: as §1

[5] = system: RXRa homodimer (NR concentration 180 nM)
Outline: as §1

[6] = system: THRa:RXRa (NR concentration 90 nM, RXRa partner concentration 90 nM)
Outline: as §1

[7] = system: THRa homodimer (NR concentration 90 nM)
Outline: as §1

[8] = system: VDR homodimer (NR concentration 270 nM)
Outline: as §1

[9] = system: VDR:RXRa (NR concentration 270 nM, RXRa partner concentration 90 nM)
Outline: as §1

Row | Sequence | PBM binding z-score [1] | PBM binding z-score [2] | PBM binding z-score [3] | PBM binding z-score [4] | PBM binding z-score [5] | PBM binding z-score [6] | PBM binding z-score [7] | PBM binding z-score [8] | PBM binding z-score [9]
1 | CTCGAAAGGTCGTGCTCAGGTGAGTATGCCAAAC | 2.94 | 5.26 | 3.88 | 2.18 | 4.88 | 4.11 | 0.926 | 0.764 | –
2 | TCGAGTAGGTTACGGGGGCATGCAGGGATGAAGA | 2.19 | 3.5 | 2.31 | 1.35 | 2.78 | 3.28 | 0.997 | 1.92 | 3.43
3 | TTGAGTAGGTTACGGGGGCATTCAGGGATGAAGA | 2.59 | 3.71 | 3.05 | 2.36 | 3.3 | 3.83 | 2.02 | 4.22 | –
4 | ATCGAAAGGTCGTGAAGTGAGTATACAGAAAGGC | 2.17 | 3.85 | 3.56 | 1.38 | 4.35 | 2.18 | 0.0261 | 1.02 | –
5 | CAAACTAGGTCAAAGGACAGTGAAAGGCGACGTA | 2.87 | 3.97 | 4.47 | 1.68 | 2.86 | 2.78 | 0.733 | 0.509 | –
6 | TCTAGTTGGTCAAAGGTCTCACACTCGAAATGCG | 1.83 | 1.78 | 1.17 | 1.14 | 1.98 | 0.831 | 0.738 | 0.545 | 1.42
7 | TCATATAGGTTAAAGGTGAAAGTCGGTGTGGTAA | 2.56 | 3.92 | 1.76 | 1.94 | 5.99 | 2.62 | 0.942 | 0.81 | –
8 | TGACTGAGGTTAAAGATCAGGGAACGTGGCGTCG | 0.864 | 2.39 | 1.35 | 0.903 | 3.77 | 2.41 | 0.422 | 0.537 | –
9 | CTATGTAGGTTAAGGGGGTCACTCAGTTTGAAAG | 3.95 | 5.13 | 3.79 | 1.85 | 5.58 | 3.79 | 2.06 | 5.29 | –
10 | CCTACTGGGCGATTCAGAGGTCATTGATCATATG | 3.62 | 3.12 | 2.1 | 0.873 | 3.28 | 2.83 | 0.887 | 2.83 | –
11 | TAGCCTAGGTCATGCGGGTCAGTATAGTGTCGGC | 4.27 | 4.91 | 4.9 | 1.07 | 4.2 | 3.75 | 1.35 | 2.26 | –
12 | CCTACTGGGCCACTCAGAGGTCATTGATCATATG | 4.26 | 4.46 | 3.39 | 0.734 | 4.43 | 3.41 | 1.71 | 2.75 | 4.06
13 | CATAGTTGGTCAAGGTCACACACGCTATAGGTAC | 4.31 | 4.62 | 4.62 | 2.04 | 4.73 | 4.18 | 4.02 | 3.8 | –
14 | CTATGTAGGTTAAGGGGGTCATTCATTTTGAAAG | 3.81 | 4.91 | 3.98 | 2.28 | 5.74 | 3.64 | 1.93 | 5.01 | –
15 | ATACGTAGGTTATCGGGTCATTCAGTTTGCGCAT | 2.77 | 3.41 | 2.36 | 1.77 | 3.41 | 3.18 | 2.93 | 3.86 | –
16 | ATCGAAAGGTCGTCGAGGTGAGTATACACCGTTT | 3.07 | 4.59 | 4.35 | 1.72 | 5.2 | 3.83 | 0.955 | 2.41 | –
17 | CAAACTAGGTCAAAGGTCAAAATCGAGCCAACCA | 5.03 | 8.72 | 7.08 | 3.07 | 10.1 | 4.95 | 1.51 | 2.94 | 6.43
18 | CCGAGTCGGTTACGAGGGGGCATTCAGTGCGAAT | 1.4 | 1.66 | 1.41 | 0.587 | 0.76 | 2.35 | 0.015 | 3.2 | –
19 | CGAACTAGGTCAGAACAGGACAGTTAAGGATGAT | 2.09 | 2.45 | 3.49 | 0.671 | 1.3 | 3.48 | 0.637 | 0.142 | –
20 | CTATGTAGGTTAAGGGGGTCATTCACTTTGAAAG | 3.95 | 5.11 | 4.05 | 2.33 | 5.85 | 3.53 | 1.72 | 5.5 | –
21 | CGTACTAGGTCAAAGGACAGTGAAAGGCGACGTA | 2.87 | 4.02 | 4.76 | 1.91 | 3.01 | 2.51 | 0.4 | 0.647 | –
22 | ACTAGTTGGTCAGCTGGGGTCACACACAATTCGG | 4.07 | 4.45 | 3.92 | 1.28 | 5.58 | 4.71 | 3.54 | 3.33 | –
23 | AGAACGAGGGCAATGAGTTCATAGCACGGGTGGC | 2.84 | 2.78 | 2.56 | 3.91 | 2.42 | 2.58 | 0.398 | 10.3 | –
24 | CTATTTAGGTTAAGGGGGTCATTCAGTTTGAAAG | 3.95 | 5.19 | 4.01 | 2.74 | 5.73 | 4.05 | 2.07 | 6.2 | –
